In all, about 5,500 compounds went through this assay and about 2,000 (36%) were called active. Another 18% or so got no clear call; they are omitted. The list shows a part of the results. Values without a mark were called inactive. Cut-off read from the data, not from the text of the source: active = normalized growth mostly below about 0.91 (no sharp cut-off); inconclusive = no clear call, values can overlap the other calls; inactive = mostly above about 0.92.
Test: chemical genetic growth profiling, strain panel (AID 1159580);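 note: tested at 20 µM; growth read once vehicle control cultures reached saturation at 30 °C; 1 = growth at the plate median or of vehicle wells; lower values mean less growth of the strain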
Details: S. cerevisiae deletion strains, growth OD

c1ccc2c(Cc3c[nH]c4ccccc34)c[nH]c2c1
normalized growth (locus YAL021C, strain ccr4, hits give low values): 0.848 (active) | normalized growth (locus YAL026C, strain drs2, hits give low values): 0.263 (active) | normalized growth (locus YAL030W, strain snc1, hits give low values): 0.785 (active) | normalized growth (locus YBL061C, strain skt5, hits give low values): 0.51 (active) | normalized growth (locus YBR009C, strain hhf1, hits give low values): 0.341 (active) | normalized growth (locus YBR023C, strain chs3, hits give low values): 0.523 (active) | normalized growth (locus YBR171W, strain sec66, hits give low values): 0.515 (active) | normalized growth (locus YBR231C, strain swc5, hits give low values): 0.501 (active) | normalized growth (locus YBR279W, strain paf1, hits give low values): 0.496 (active) | normalized growth (locus YCL011C, strain gbp2, hits give low values): 0.319 (active) | normalized growth (locus YCL016C, strain dcc1, hits give low values): 0.543 (active) | normalized growth (locus YCL069W, strain vba3, hits give low values): 0.364 (active) | normalized growth (locus YCR088W, strain abp1, hits give low values): 0.632 (active) | normalized growth (locus YDL005C, strain med2, hits give low values): 0.939 | normalized growth (locus YDL040C, strain nat1, hits give low values): 0.784 (active) | normalized growth (locus YDR001C, strain nth1, hits give low values): 0.824 (active) | normalized growth (locus YDR069C, strain doa4, hits give low values): 1 | normalized growth (locus YDR137W, strain rgp1, hits give low values): 0.331 (active) | normalized growth (locus YDR159W, strain sac3, hits give low values): 0.547 (active) | normalized growth (locus YDR195W, strain ref2): 1.24 [resistant] (active) | normalized growth (locus YDR297W, strain sur2, hits give low values): 0.704 (active) | normalized growth (locus YDR334W, strain swr1, hits give low values): 0.459 (active) | normalized growth (locus YDR335W, strain msn5, hits give low values): 0.501 (active) | normalized growth (locus YDR392W, strain spt3, hits give low values): 0.11 (active) | normalized growth (locus YEL003W, strain gim4, hits give low values): 0.282 (active) | normalized growth (locus YEL037C, strain rad23, hits give low values): 0.779 (active) | normalized growth (locus YEL061C, strain CIN8 (second series), hits give low values): 0.413 (active) | normalized growth (locus YER015W, strain faa2, hits give low values): 0.443 (active) | normalized growth (locus YER016W, strain bim1, hits give low values): 0.681 (active) | normalized growth (locus YER111C, strain swi4, hits give low values): 0.455 (active) | normalized growth (locus YER155C, strain BEM2 (second series), hits give low values): 0.147 (active) | normalized growth (locus YFR010W, strain ubp6, hits give low values): 0.836 (active) | normalized growth (locus YGL167C, strain pmr1, hits give low values): 0.958 | normalized growth (locus YGL173C, strain kem1, hits give low values): 0.765 (active) | normalized growth (locus YGL227W, strain vid30, hits give low values): 0.154 (active) | normalized growth (locus YGL240W, strain doc1, hits give low values): 0.68 (active) | normalized growth (locus YGL253W, strain hxk2, hits give low values): 0.348 (active) | normalized growth (locus YHR013C, strain ard1, hits give low values): 0.617 (active) | normalized growth (locus YHR027C, strain rpn1, hits give low values): 0.615 (active) | normalized growth (locus YHR030C, strain SLT2, hits give low values): 0.428 (active) | normalized growth (locus YHR079C, strain IRE1, hits give low values): 0.531 (active) | normalized growth (locus YHR142W, strain chs7, hits give low values): 0.202 (active) | normalized growth (locus YJL092W, strain hpr5, hits give low values): 0.635 (active) | normalized growth (locus YJL095W, strain BCK1 (second series), hits give low values): 0.47 (active) | normalized growth (locus YJL095W, strain BCK1, hits give low values): 0.528 (active) | normalized growth (locus YJL115W, strain asf1, hits give low values): 0.811 (active) | normalized growth (locus YJL129C, strain trk1, hits give low values): 0.518 (active) | normalized growth (locus YJL154C, strain vps35, hits give low values): 0.794 (active) | normalized growth (locus YJL164C, strain tpk1, hits give low values): 0.429 (active) | normalized growth (locus YJL166W, strain qcr8, hits give low values): 0.356 (active) | normalized growth (locus YJR066W, strain TOR1, hits give low values): 0.54 (active) | normalized growth (locus YKL160W, strain elf1, hits give low values): 0.388 (active) | normalized growth (locus YKR026C, strain gcn3, hits give low values): 0.763 (active) | normalized growth (locus YKR091W, strain srl3, hits give low values): 0.802 (active) | normalized growth (locus YLL001W, strain dnm1, hits give low values): 0.421 (active) | normalized growth (locus YLL026W, hits give low values): 0.469 (active) | normalized growth (locus YLL041C, strain sdh2, hits give low values): 0.758 (active) | normalized growth (locus YLR027C, strain aat2, hits give low values): 0.446 (active) | normalized growth (locus YLR113W, strain HOG1, hits give low values): 0.648 (active) | normalized growth (locus YLR221C, strain rsa3, hits give low values): 0.343 (active) | normalized growth (locus YLR258W, strain gsy2, hits give low values): 0.722 (active) | normalized growth (locus YLR262C, strain YPT6 (second series), hits give low values): 0.348 (active) | normalized growth (locus YLR320W, strain mms22, hits give low values): 0.235 (active) | normalized growth (locus YLR342W, strain FKS1, hits give low values): 0.518 (active) | normalized growth (locus YLR357W, strain rsc2, hits give low values): 0.876 | normalized growth (locus YLR370C, strain arc18, hits give low values): 0.57 (active) | normalized growth (locus YLR384C, strain iki3, hits give low values): 0.829 (active) | normalized growth (locus YML120C, strain ndi1, hits give low values): 0.324 (active) | normalized growth (locus YMR058W, strain fet3, hits give low values): 0.322 (active) | normalized growth (locus YMR125W, strain sto1, hits give low values): 0.469 (active) | normalized growth (locus YMR129W, hits give low values): 0.647 (active) | normalized growth (locus YMR205C, strain PFK2, hits give low values): 0.506 (active) | normalized growth (locus YMR231W, strain pep5, hits give low values): 0.249 (active) | normalized growth (locus YNL071W, strain lat1, hits give low values): 0.106 (active) | normalized growth (locus YNL183C, strain NPR1, hits give low values): 0.593 (active) | normalized growth (locus YNL209W, strain ssb2, hits give low values): 0.644 (active) | normalized growth (locus YNL248C, strain rpa49, hits give low values): 0.629 (active) | normalized growth (locus YNL322C, strain KRE1 (second series), hits give low values): 0.73 (active) | normalized growth (locus YNR049C, strain mso1, hits give low values): 0.674 (active) | normalized growth (locus YOR001W, strain rrp6, hits give low values): 0.531 (active) | normalized growth (locus YOR070C, strain gyp1, hits give low values): 0.379 (active) | normalized growth (locus YOR080W, strain dia2, hits give low values): 0.772 (active) | normalized growth (locus YOR083W, strain WHI5, hits give low values): 0.419 (active) | normalized growth (locus YOR106W, strain vam3, hits give low values): 0.43 (active) | normalized growth (locus YOR231W, strain MKK1, hits give low values): 0.511 (active) | normalized growth (locus YOR265W, strain rbl2, hits give low values): 0.534 (active) | normalized growth (locus YOR270C, strain vph1, hits give low values): 0.338 (active) | normalized growth (locus YOR290C, strain snf2, hits give low values): 0.219 (active) | normalized growth (locus YPL051W, strain arl3, hits give low values): 0.264 (active) | normalized growth (locus YPL078C, strain atp4, hits give low values): 0.363 (active) | normalized growth (locus YPL106C, strain sse1, hits give low values): 1 | normalized growth (locus YPL240C, strain hsp82, hits give low values): 0.63 (active) | normalized growth (locus YPL256C, strain CLN2, hits give low values): 0.652 (active)

— PubChem BioAssay AID1159580 (chemical genetic matrix, 2015)
